Assay [1] is described as follows: qHTS of pediatric cancer cell lines to identify multiple opportunities for drug repurposing: Primary screen for Rh18 cells (AID 1347102). Also: nearly all actives have a fitted effect of over 65% in size. Also: potency is read from the fitted curve at half-maximal effect. As to activity change, negative = cytotoxic: % is scaled to controls: 0 for no effect and ±100 for the full control effect. The note with it: Rh18 rhabdomyosarcoma viability, CellTiter-Glo luminescence, 48 h; series mostly up to 46 µM. In a few lines: (§1)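 Cells (500-1,000/well) in growth media were settled 5 h at 37 degrees C, then given compounds for 48 h. Viability was read as CellTiter-Glo luminescence. Primary runs used MIPE at 11 points (0.78 nM-46 µM) and NPC at 8 points (0.59 nM-46 µM); follow-ups used 11 points.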
In general terms: In qHTS, concentration-response curves come from the screen itself.

A short description of assay [2]: qHTS of pediatric cancer cell lines to identify multiple opportunities for drug repurposing: Primary screen for OHS-50 cells (AID 1347103). Also: nearly all actives have a fitted effect of over 40% in size. Also: potency is read from the fitted curve at half-maximal effect.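 As to activity change, negative = cytotoxic: plate controls were DMSO neutral control for no effect and bortezomib positive control for full effect.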 The note with it: OHS-50 osteosarcoma viability, CellTiter-Glo luminescence, 48 h; series mostly up to 57.3 µM. In a few lines: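 Cells (500-1,000/well) rested 5 h, then received compounds for 48 h; metabolically active cells were measured by CellTiter-Glo luminescence. Final concentrations spanned up to 46 µM (MIPE, 11-point) or 0.59 nM-46 µM (NPC, 8-point) in primary screens, 11-point in follow-ups.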

Assay [3] in a line: qHTS of pediatric cancer cell lines to identify multiple opportunities for drug repurposing: Primary screen for RD cells (AID 1347104). Also: nearly all actives have a fitted effect of over 55% in size. Also: potency is read from the fitted curve at half-maximal effect.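 As to activity change, negative = cytotoxic: plate controls were DMSO for no effect and bortezomib for full effect.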 To be noted: RD rhabdomyosarcoma viability, CellTiter-Glo luminescence, 48 h; series mostly up to 46 µM. In a few lines: (§2)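 ATP-based luminescence (CellTiter-Glo) quantifies viability after a 48-hour exposure. Compounds are dosed across 8 or 11 final concentrations; DMSO and 2.3 µM bortezomib serve as controls.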

Assay [4] can be described thus: qHTS of pediatric cancer cell lines to identify multiple opportunities for drug repurposing: Primary screen for MG 63 (6-TG R) cells (AID 1347105). Also: % is scaled to controls: 0 for no effect and ±100 for the full control effect; nearly all actives have a fitted effect of over 50% in size. To be noted: MG 63 (6-TG R) viability, CellTiter-Glo, 48 h; series mostly up to 46 µM. A digest of the protocol: as §2
Assay [5] in a line: qHTS of pediatric cancer cell lines to identify multiple opportunities for drug repurposing: Primary screen for control Hh wild type fibroblast cells (AID 1347106).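 Also: % is scaled to controls: 0 for no effect and ±100 for the full control effect; a drop in luminescence marks cytotoxicity and a rise apparent proliferation; nearly all actives have a fitted effect of over 55% in size.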 To be noted: Hh wild-type fibroblast viability, CellTiter-Glo luminescence, 48 h; series mostly up to 46 µM. A digest of the protocol:
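Viability after 48 h compound treatment at 37C, 500-1,000 cells/well, read as ATP luminescence with CellTiter-Glo. Primary screens used 11-point (MIPE, 0.78 nM-46 µM) or 8-point (NPC, 0.59 nM-46 µM) final concentrations; follow-up screens used 11-point dilutions.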

Assay [6] is described as follows: qHTS of pediatric cancer cell lines to identify multiple opportunities for drug repurposing: Primary screen for Rh30 cells (AID 1347107). Also: % is scaled to controls: 0 for no effect and ±100 for the full control effect; nearly all actives have a fitted effect of over 75% in size. The note with it: Rh30 rhabdomyosarcoma viability, CellTiter-Glo luminescence, 48 h; series mostly up to 46 µM. A digest of the protocol: as §1
The nature of assay [7]: qHTS of pediatric cancer cell lines to identify multiple opportunities for drug repurposing: Primary screen for Rh41 cells (AID 1347108).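 Also: luminescence drop marks cytotoxic hits; nearly all actives have a fitted effect of over 70% in size.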 To be noted: Rh41 rhabdomyosarcoma viability, CellTiter-Glo luminescence, 48 h; series mostly up to 46 µM. A digest of the protocol:
as §2

Inconclusive results are not listed. Values without a mark were called inactive. Calls of active or inactive are those of the source. Calls follow the shape of the dose curve; as a rule, active = well fitted curve in the direction sought with a large enough effect; inconclusive = small, poorly fitted or top-dose-only effect, or another doubt; inactive = no such curve, though single readings can be large; an effect the other way counts as inactive or inconclusive.

Regarding `CC1(C)CO[C@@H](CC(=O)O)CN1`, the Potency result in assay [1], in assay [2], in assay [3], in assay [4] and in assay [7] was “inactive” each time. The call in assay [5] and in assay [6] was inactive.
As for `O=c1cc[nH]c(=O)[nH]1`, the Potency result in assay [1], in assay [2], in assay [3], in assay [4] and in assay [7] was “inactive” in each case. In addition, the call in assay [5] and in assay [6] was inactive.
As for `CCCc1c(OCCCCc2nn[nH]n2)ccc(C(C)=O)c1O`, the Potency result in assay [1], in assay [2], in assay [3], in assay [4] and in assay [7] was “inactive” in each case. The compound was classed as inactive in assay [5] and in assay [6].
With `CC1(C)S[C@@H]2[C@H](NC(=O)Cc3ccccc3)C(=O)N2[C@H]1C(=O)O` (tested in a mixture with another compound), the Potency entry in assay [1], in assay [2], in assay [3], in assay [4] and in assay [7] was “inactive” throughout. Moreover, the outcome in assay [5] and in assay [6] was inactive.
For the compound `CC(C)(C)NCC(O)COc1ccc(NC(=O)NC2CCCCC2)cc1` (configuration not stated), the Potency entry in assay [1], in assay [2], in assay [3], in assay [4] and in assay [7] was “inactive” in each case. In addition, the result in assay [5] and in assay [6] was inactive.
With `COc1cc2[nH]c(=O)[nH]c(=O)c2cc1OC`, the Potency result in assay [1], in assay [2], in assay [3], in assay [4] and in assay [7] was “inactive” throughout. Also, the compound was classed as inactive in assay [5] and in assay [6].
Turning to `O=c1cc(CO)occ1O`, the Potency result in assay [1], in assay [2], in assay [3], in assay [4] and in assay [7] was “inactive” throughout. Moreover, the compound was called inactive in assay [5] and in assay [6].
Turning to `C[C@@H](O)[C@H](N)C(=O)O`, the Potency entry in assay [1], in assay [2], in assay [3], in assay [4] and in assay [7] was “inactive” in each case. The outcome in assay [5] and in assay [6] was inactive.
Take `CN(C)CCCO[C@@H]1[C@H]2OC(C)(C)O[C@H]2O[C@@H]1C(O)CO` (some centres not stated): the Potency entry in assay [1], in assay [2], in assay [3], in assay [4] and in assay [7] was “inactive” each time. Also, the compound was classed as inactive in assay [5] and in assay [6].
On to `COc1cc(C)c(Cc2cnc(N)nc2N)cc1OC`, for which the Potency entry in assay [1], in assay [2], in assay [3], in assay [4] and in assay [7] was “inactive” each time. The compound was called inactive in assay [5] and in assay [6].
In the case of `Cc1cc2nc3c(=O)[nH]c(=O)nc-3n(C[C@H](O)[C@H](O)[C@H](O)CO)c2cc1C`, the Potency result in assay [1], in assay [2], in assay [3], in assay [4] and in assay [7] was “inactive” each time. Further, the compound was called inactive in assay [5] and in assay [6].
In the case of `NC1CCN(c2cccc(Cl)n2)CC1`, the Potency entry in assay [1], in assay [2], in assay [3], in assay [4] and in assay [7] was “inactive” throughout. In addition, the call in assay [5] and in assay [6] was inactive.
As for `COC(=O)[C@H]1[C@H]2C[C@@H]3c4[nH]c5cc(OC)ccc5c4CCN3C[C@H]2C[C@@H](OC(=O)COc2ccc(OC)cc2)[C@@H]1OC`, the Potency result in assay [1], in assay [2], in assay [3], in assay [4] and in assay [7] was “inactive” in each case. Besides, the result in assay [5] and in assay [6] was inactive.
In the case of `CO/N=C(\C(=O)N[C@@H]1C(=O)N2C(C(=O)O)=C(CSc3nc(=O)c(O)nn3C)CS[C@H]12)c1csc(N)n1`, the Potency entry in assay [1], in assay [2], in assay [3], in assay [4] and in assay [7] was “inactive” in each case. The result in assay [5] and in assay [6] was inactive.
Regarding `C[C@@H]1CC[C@@]2(OC1)O[C@H]1C[C@H]3[C@@H]4CC[C@H]5C[C@@H](O)CC[C@]5(C)[C@H]4CC(=O)[C@]3(C)[C@H]1[C@@H]2C`, the activity change, negative = cytotoxic in assay [1] is 11.3% [at 4.84 µM]; in assay [2], 9.93% [at 6.18 µM]; in assay [3] it was 12.6% [at 4.84 µM]; in assay [4] it was -5.19% [at 4.84 µM]; in assay [5], 6.44% [at 4.84 µM]; in assay [6] it was 18.9% [at 4.84 µM]. Also, the activity change, negative = cytotoxic in assay [7] is 21.2% [at 4.84 µM].
On to `NC(CSCC(=O)O)C(=O)O` (configuration not stated), for which the Potency result in assay [1], in assay [2], in assay [3], in assay [4] and in assay [7] was “inactive” throughout. The compound was classed as inactive in assay [5] and in assay [6].
Regarding `CN(N=O)C(=O)N[C@@H]1[C@@H](O)[C@H](O)[C@@H](CO)O[C@@H]1O`, the Potency entry in assay [1], in assay [2], in assay [3], in assay [4] and in assay [7] was “inactive” in each case. The call in assay [5] and in assay [6] was inactive.
Consider `Cc1cc(O)cc2c1O[C@](C)(CCC[C@H](C)CCC[C@H](C)CCCC(C)C)CC2`, for which the Potency entry in assay [1], in assay [2], in assay [3], in assay [4] and in assay [7] was “inactive” throughout. Further, the outcome in assay [5] and in assay [6] was inactive.
On to `O=C1NC(=O)[C@@]2(CCOc3ccc(F)cc32)N1`, for which the Potency result in assay [1], in assay [2], in assay [3], in assay [4] and in assay [7] was “inactive” throughout. The outcome in assay [5] and in assay [6] was inactive.
For the compound `CCN(CC)CCNC(C(=O)OCCC(C)C)c1ccccc1` (configuration not stated), the Potency entry in assay [1], in assay [2], in assay [3], in assay [4] and in assay [7] was “inactive” in each case. In addition, the call in assay [5] and in assay [6] was inactive.
Turning to `O=C(O)c1ccccc1-c1ccc(C(F)(F)F)cc1`, the Potency result in assay [1], in assay [2], in assay [3], in assay [4] and in assay [7] was “inactive” in each case. In addition, the result in assay [5] and in assay [6] was inactive.
In the case of `COc1cc(C(=O)N2CCOCC2)cc(OC)c1OC`, the Potency entry in assay [1], in assay [2], in assay [3], in assay [4] and in assay [7] was “inactive” each time. The call in assay [5] and in assay [6] was inactive.
For the compound `CCn1cc(C(=O)O)c(=O)c2cnc(N3CCNCC3)nc21`, the Potency result in assay [1], in assay [2], in assay [3], in assay [4] and in assay [7] was “inactive” each time. Further, the compound was called inactive in assay [5] and in assay [6].
In the case of `OC[C@H]1O[C@@H](O[C@@H]2[C@@H](CO)O[C@](O)(CO)[C@H]2O)[C@H](O)[C@@H](O)[C@H]1O`, the Potency entry in assay [1], in assay [2], in assay [3], in assay [4] and in assay [7] was “inactive” throughout. In addition, the result in assay [5] and in assay [6] was inactive.
Consider `COc1ccc(S(=O)(=O)Nc2nnc(CC(C)C)s2)cc1`, for which the Potency entry in assay [1], in assay [2], in assay [3], in assay [4] and in assay [7] was “inactive” each time. Besides, the compound was called inactive in assay [5] and in assay [6].
Regarding `O=Cc1ccccc1C=O`, the Potency entry in assay [1], in assay [2], in assay [3], in assay [4] and in assay [7] was “inactive” each time. Moreover, the compound was classed as inactive in assay [6].
For the compound `CC(C)C(=O)c1c(C(C)C)nn2ccccc12`, the Potency entry in assay [1], in assay [2], in assay [3], in assay [4] and in assay [7] was “inactive” throughout. Besides, the compound was called inactive in assay [6].
Take `CC1CC(OC(=O)C(O)c2ccccc2)CC(C)(C)N1C` (configuration not stated): the Potency result in assay [1], in assay [2], in assay [3], in assay [4] and in assay [7] was “inactive” throughout. The outcome in assay [6] was inactive.
As to `CC(=O)OCC(=O)[C@@]1(O)CC[C@H]2[C@@H]3CCC4=CC(=O)CC[C@]4(C)[C@H]3C(=O)C[C@@]21C`, the Potency entry in assay [1], in assay [2], in assay [3], in assay [4] and in assay [7] was “inactive” throughout. Further, the compound was classed as inactive in assay [6].
On to `CC[C@@]1(c2ccccc2)NC(=O)N(C)C1=O`, for which the Potency entry in assay [1], in assay [2], in assay [3], in assay [4] and in assay [7] was “inactive” each time. Further, the outcome in assay [6] was inactive.
Turning to `CSc1ccc2c(c1)N(CCC1CCCCN1C)c1ccccc1S2` (configuration not stated), the Potency was 16.8 µM (active) in assay [1], 17.4 µM (active) in assay [2] and 26.6 µM (active) in assay [3]. Further, the compound was classed as inactive in assay [5].
Consider `NCCNCCNCCNCCN`, for which the activity change, negative = cytotoxic in assay [1] is -4.13% [at 9.22 µM]; in assay [2] it was -3.79% [at 11.5 µM]; in assay [3], -3.51% [at 9.22 µM]; in assay [5], -0.844% [at 9.22 µM]; in assay [6], 7.05% [at 9.22 µM]; in assay [7], 10.3% [at 9.22 µM].
Consider `CC(=O)Oc1c(C)c(C)c2c(c1C)CC[C@@](C)(CCC[C@H](C)CCC[C@H](C)CCCC(C)C)O2`, for which the Potency entry in assay [1], in assay [2], in assay [3], in assay [4] and in assay [7] was “inactive” each time. The compound was classed as inactive in assay [6].
On to `CN1[C@@H]2CC(OC(=O)[C@H](CO)c3ccccc3)C[C@H]1[C@@H]1O[C@@H]12` (some centres not stated), for which the Potency result in assay [1], in assay [2] and in assay [4] was “inactive” each time. In addition, the result in assay [5] and in assay [6] was inactive.
In the case of `O=C(O)[C@@H]1CSCN1`, the Potency result in assay [1], in assay [2], in assay [3] and in assay [4] was “inactive” in each case. Moreover, in assay [6], the outcome was inactive.
For the compound `N[C@H](C(=O)O)c1ccc(O)cc1`, the Potency entry in assay [1], in assay [2], in assay [3], in assay [4] and in assay [7] was “inactive” each time. Moreover, in assay [6], the outcome was inactive.

Source of the values: PubChem BioAssay (NCATS).
